Results published in PubChem BioAssay AID602332 (National Center for Advancing Translational Sciences (NCATS), 2012).
Where “and” joins values, the source holds several entries; their conditions need not be identical. Equal values may be shown once. The campaign covered roughly 420,000 compounds. About 75 (0.02%) were called active. The call rests on the fitted dose curve; in most records, active means well fitted activation curve with a large enough effect; inconclusive means small, poorly fitted or top-dose-only effect; inactive means no such curve, though single readings can be large or run the other way. This excerpt belongs to a sample that is enriched for actives.

Experiment: qHTS for Inducers of the Endoplasmic Reticulum Stress Response (ERSR) in Human Glioma: qHTS; further: nearly all actives have a fitted effect of over 35% in size; on activation: % of control where 0% means no effect
Conditions: U87-MG GRP78 promoter luciferase reporter, 16 h; activation: stronger effect = higher value
Source text: Primary protein unfolding takes place for many diseases, including diabetes and hypoxia, , and triggers a reaction in the cells called ER stress response (ERSR). ). ERSR is designed as a repair mechanism, but ultimately leads to cell death via apoptosis if conditions triggering protein unfolding persist (1). The molecular clue to ERSR activation is the enhancement of the expression of key molecular chaperones, including the glucose regulated protein (GRP) 78. GRP78 is the main sensor for protein folding and the main actuator of the ERSR.
In a collaboration between the Southern Research Institute and the NIH Chemical Genomics Center, a cell based screen was developed that reliably uses GRP78 as a sensor to identify small molecules as inducers of ERSR. In resting conditions, GRP78 binds proteins and acts as a natural repressor. Once unfolded proteins are present in the ER, GRP78 releases some of the repressors and binds to the unfolded proteins. The release of the repressors executes the ERSR program. Using a human glioma cell line in a miniaturized, luminescent format, a high-throughput screen was developed to identify actuators of the ERSR.
(1) Soboloff, J. and S. A. Berger (2002). "Sustained ER Ca2+ depletion suppresses protein synthesis and induces activation-enhanced cell death in mast cells." J Biol Chem 277(16): 13812-20.
NIH Chemical Genomics Center [NCGC]
NIH Molecular Libraries Probe Centers Network [MLPCN]
Assay Submitter (PI): Maurizio Grimaldi, Southern Research Institute
Stable transfected human glioma cell line, U87-MG, are dispensed at density 1000 cells/well into Greiner white solid bottom 1536-well assay plates. Compounds are transferred via Kalypsys pin tool equipped with 1536-pin array (10nl slotted pins, V&P Scientific, San Diego, CA). The assay plates will be incubated for 16 hours and developed by adding appropriate quantities of the Promega Bright Glo reagent. The plates will be incubated at room temperature for 10 minutes prior to being transferred into a ViewLux high-throughput CCD imager (PerkinElmer), wherein end-point measurements of luminescence are acquired.
Potency means the concentration at half of the fitted maximal effect.

activation, inactive:
O=C1CCN(Cc2ccc(-c3ccccc3)cc2)CCN1Cc1ccccn1 2.1%
CCOC(=O)N1CCN(Cc2ccc3c(c2)CN(C(=O)c2cccc(-n4cccn4)c2)CCO3)CC1 -2.17%
CO[C@H]1C[C@@H](O[C@@H]2[C@@H](C)O[C@@H](O[C@@H]3/C(C)=C/CC4C[C@@H](C[C@]5(C=C[C@@H](C)[C@H](C6CCCCC6)O5)O4)OC(=O)[C@@H]4C=C(C)[C@@H](O)[C@H]5OC/C(=C\C=C\[C@@H]3C)[C@]54O)C[C@H]2OC)O[C@@H](C)[C@@H]1O -9.58%
O=C1OC(C(O)CO)C(O)=C1O (centres undefined) -2.25%
CO[C@@H]1COC(=O)C/C=C\[C@H](C)[C@@H](NS(=O)(=O)c2ccc(C)cc2)COC(=O)C/C=C\[C@@H]1C -3.94% and -2.29%
CN1CCCCCC1C(=O)NCCN1Cc2ccccc2OC(c2ccsc2)C1 (centres undefined) -4.87%
NNc1nnc(Cc2ccncc2)c2ccccc12 -5.05%
CC(=O)c1ccc(F)c(-c2cc(C)cc3c2OC(CNC(=O)Cc2c[nH]c4ccccc24)C3)c1 (centres undefined) 0.07%
CCOC(=O)[C@]1(C(/C=C/c2ccco2)NC(=O)OC)CCCC1=O (some centres undefined) -4.35%
CNCCCOc1cc2nc(N3CCCN(C)CC3)nc(NC3CCN(C)CC3)c2cc1OC -4.57%
COc1ccc(C)cc1N1C(=O)[C@@H]2C[C@H]1CN2Cc1cccc(OC)c1O -3.49%
C[C@H]1C[C@H]2[C@@H]3CCC4=CC(=O)C=C[C@]4(C)[C@@H]3C(=O)C[C@]2(C)[C@@]1(O)C(=O)CO -3.39%
O=C(NCCN1CCOCC1)c1cnn(-c2nccc(-c3cccs3)n2)c1C1CC1 -4.37%
COc1ccccc1C1CN(Cc2ccccc2O)Cc2ccccc2O1 (centres undefined) -2.43%
COc1ccc2c(c1)NC(=O)C2CC(=O)N1CCOc2c(cc(-c3cnc4ccccc4c3)cc2OC)C1 (centres undefined) -6.72%
CCC1CN(CCNC(=O)c2ccsc2)Cc2cc(OC)ccc2O1 (centres undefined) -2.11%
COc1cccc(-c2cc(=O)c3cc(NC(=O)c4ccc(C)cc4)ccc3[nH]2)c1 -1.6%
Cc1ccc2c(C)nc(N3CCCC(C(=O)NC(C)(C)CO)C3)nc2c1 (centres undefined) -2.4%
N[C@@H](C(=O)O)c1ccc(P(=O)(O)O)cc1 -4.34%
COCCN1CCN(C(=O)c2sc3ncnc(NCC4CCCO4)c3c2C)CC1 (centres undefined) -1.15%
COc1ccccc1C(=O)N[C@@H]1c2ccccc2C2(CCN(C(=O)c3csnn3)CC2)[C@H]1OC 0.874%
COc1ccccc1-c1nc(NCc2cccs2)c2ccccc2n1 -5.15%
O=C1c2c(O)cccc2[C@@H]([C@@H]2O[C@H](CO)[C@@H](O)[C@H](O)[C@H]2O)c2cc(CO)cc(O)c21 -3.93%
COC(=O)C1=C(C)N(Cc2ccccc2)C2=C3C(=O)N(c4ccccc4)C(=O)C3[C@@](O)(C(=O)OC)C(=O)N2C1c1ccccc1 (some centres undefined) -1.87% and -3.39%
CC(=O)Nc1ccccc1-c1nc(CNC(=O)c2ccc(Cl)cc2)c(C)o1 -2.78%
COC(=O)[C@@H]1CC[C@H](C)[C@@H](c2ccc(C)cc2)N1C(=O)c1ccc(/C=N\O[C@@H](C)c2cn([C@H](CO)Cc3ccccc3)nn2)cc1 -4.74% and -2.82%
CCOC(OCC)OCC 3.31%
Cn1nccc1C(=O)NCC1CCC2(CCN(Cc3c(O)ccc4ccccc34)CC2)O1 (centres undefined) -1.48%
CCCC(=O)O[C@]1(C(=O)COC(=O)CC)CC[C@@H]2[C@@H]3CCC4=CC(=O)CC[C@]4(C)[C@H]3[C@@H](O)C[C@@]21C -2.74%
CC[C@H](C)[C@H](NC(=O)[C@H](Cc1cnc[nH]1)NC(=O)[C@@H](N)CCC(=O)O)C(=O)N1CCC[C@H]1C(=O)N[C@@H](C)C(=O)O -2.54%
CN(C)c1ccc(/C=C/C=C/c2ccnc3ccccc23)cc1 -3.58%
O=C(C(=O)N1CCOc2ccc(CN3CCN(Cc4ccccn4)CC3)cc2C1)c1ccccc1 -4.17%
O=C1[C@H]2[C@H]3[C@H](O)[C@H](O)C/C(=N/OCc4ccccc4)[C@H]3CC[C@@H]2C(=O)N1Cc1ccccc1 -3.44%
O=c1c(CN2CCOc3ccc(CN4CCC(Oc5cccnc5)CC4)cc3C2)coc2ccccc12 -1.61%
Cc1ccc(-c2ccnc(-n3ncc(C(=O)N(C)Cc4cccc5ncccc45)c3C3CC3)n2)o1 -4.64%
COc1ccc(CN2CCC3(CCC(CNC(=O)c4ccco4)O3)CC2)cc1OC (centres undefined) 0.172%
CCOCCOC(=O)C(C)Oc1ccc(Oc2ncc(C(F)(F)F)cc2Cl)cc1 (centres undefined) 3.45%
O=C1NC(CC(=O)N2CCC(n3c(C4CCC4)nc4cccnc43)CC2)c2ccccc21 (centres undefined) -7.83%
C=CCC1CCC(=O)N2CCCC12 (centres undefined) -2.78%
C[C@]12CC[C@@H]3C(=CCc4cc(O)ccc43)[C@@H]1CCC2=O 2.61%
Cc1cnc(C)c(-c2cc(F)c3c(c2)CC(CNC(=O)c2cccc(Cn4cccn4)c2)O3)n1 (centres undefined) -2.2%
CC(=O)OC[C@H]1O[C@@H](O[C@H]2[C@H](O)[C@@H](OC(=O)c3ccccc3C(=O)O)[C@H](O)O[C@@H]2COC(C)=O)[C@H](O)[C@@H](OC(=O)c2ccccc2C(=O)O)[C@@H]1O -0.805%
O=C(c1cccc(Cn2cccn2)c1)N1CCOc2c(cc(-c3csc4ccccc34)cc2OC2CCOC2)C1 (centres undefined) -1.78%

Potency, active:
O=C(c1ccncc1)N1CCC2(CCCN(C(c3ccccc3)c3ccccc3)C2)CC1 35.5 µM
